Laboratory results as given in article PMC4336329 (PLoS ONE, 2015).
Screen size: about 310,000 compounds; about 14,000 (4.5%) showed an effect of 50% or more. The effect is printed as a negative number. This is one part of a sample in which strong results are shown more often than they occur.

Target: human ether-à-go-go-related gene (hERG) potassium channel (human, UniProt Q12809)
Test: primary screen, population patch clamp on CHO cells stably expressing hERG; higher = less effect of the substance
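Further: peak tail current of the secondary pulse compared with the same well before compound.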

Chain of human ether-à-go-go-related gene (hERG) potassium channel (Q12809 whole entry, looked up): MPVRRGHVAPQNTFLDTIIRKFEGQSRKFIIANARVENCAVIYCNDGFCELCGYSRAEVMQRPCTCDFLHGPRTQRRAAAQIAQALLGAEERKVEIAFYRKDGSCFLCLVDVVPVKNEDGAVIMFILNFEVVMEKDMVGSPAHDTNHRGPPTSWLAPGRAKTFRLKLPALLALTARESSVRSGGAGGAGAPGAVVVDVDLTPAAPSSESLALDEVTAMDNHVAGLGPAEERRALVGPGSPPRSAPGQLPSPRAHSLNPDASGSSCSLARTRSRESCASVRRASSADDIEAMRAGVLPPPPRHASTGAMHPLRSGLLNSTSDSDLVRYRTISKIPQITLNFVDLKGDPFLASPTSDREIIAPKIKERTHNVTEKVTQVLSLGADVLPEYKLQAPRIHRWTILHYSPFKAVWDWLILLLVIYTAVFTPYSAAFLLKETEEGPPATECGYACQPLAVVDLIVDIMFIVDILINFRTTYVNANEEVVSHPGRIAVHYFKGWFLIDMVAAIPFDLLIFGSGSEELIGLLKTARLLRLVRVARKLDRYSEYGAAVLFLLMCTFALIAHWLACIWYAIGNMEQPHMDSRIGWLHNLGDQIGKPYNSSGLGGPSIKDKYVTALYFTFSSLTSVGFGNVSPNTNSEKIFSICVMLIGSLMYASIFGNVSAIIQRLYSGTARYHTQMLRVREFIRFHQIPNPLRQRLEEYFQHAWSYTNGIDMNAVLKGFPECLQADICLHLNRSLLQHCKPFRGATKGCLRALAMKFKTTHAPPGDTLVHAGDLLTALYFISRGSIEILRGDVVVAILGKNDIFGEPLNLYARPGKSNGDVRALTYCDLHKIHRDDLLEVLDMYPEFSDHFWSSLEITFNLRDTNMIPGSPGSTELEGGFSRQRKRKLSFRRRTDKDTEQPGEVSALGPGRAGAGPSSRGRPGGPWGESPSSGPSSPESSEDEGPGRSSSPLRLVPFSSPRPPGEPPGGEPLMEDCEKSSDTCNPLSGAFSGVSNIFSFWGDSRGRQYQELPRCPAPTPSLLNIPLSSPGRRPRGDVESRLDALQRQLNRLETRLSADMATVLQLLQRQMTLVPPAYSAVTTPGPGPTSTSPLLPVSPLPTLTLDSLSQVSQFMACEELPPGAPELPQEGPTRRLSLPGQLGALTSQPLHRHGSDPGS

SMILES	hERG current change (%, negative = inhibition) at 10uM
Cn1c(=O)[nH]c2nnc(-c3ccc(Cl)c(Cl)c3)nc2c1=O	8.52%
CCOc1ccccc1CN1CCN(C2CCSCC2)CC1CCO (centres unmarked)	-25.9%
O=C(COC(=O)/C=C/c1cccs1)NC(c1ccccc1)c1ccccc1	-2.53%
Cc1ccc2c(c1)C1CN(C)CCC1N2C(=S)Nc1ccc(Cl)cc1Cl (centres unmarked)	-34.2%
COc1ccc(CCNC(=O)COc2ncnc3cc([N+](=O)[O-])ccc23)cc1	-16.5%
CN1CCN(CCc2nc3cc(NC(=O)c4ccco4)ccc3n2C)CC1	4.18%
Cc1ccccc1OC(=O)Cn1c(C(F)(F)F)nc2ccccc21	3.95%
NC(=O)CSC1=Nc2ccccc2C2=NC(CCC(=O)NCc3ccc(F)cc3)C(=O)N12 (centres unmarked)	15.1%
Cc1ccc2nc(N(CCCN(C)C)C(=O)c3ccc(S(=O)(=O)N4CCCCCC4)cc3)sc2c1.Cl	-58%
Brc1ccc(CNc2nc3ccccc3n2CCN2CCCCC2)cc1	-62.7%
Nc1nc2ccccc2n1CCOc1ccccc1Cl	-3.5%
C=CCOc1ccc(CN(C)CC(O)COc2ccc(CCC(C)=O)cc2)cc1 (centres unmarked)	-63.6%
c1ccc(-c2nc(N3CCCC3)nc3ccccc23)cc1	8.87%
COc1ccc(N2CC(C(=O)OCC(=O)c3ccc(C)cc3)CC2=O)cc1 (centres unmarked)	13.9%
CCc1cccc2c(C(=O)CN3C(=O)NC4(CCc5ccccc54)C3=O)c[nH]c12 (centres unmarked)	10.4%
COc1ccc(C2c3c(ncn(CCCO)c3=N)Oc3ccc4ccccc4c32)cc1OC (centres unmarked)	-28.8%
O=C(c1ccc(N2CCN(C(=O)c3ccccc3)CC2)cc1)c1cccc(F)c1	-74.5%
CCc1cccc(C)c1NC(=S)NCC(c1cccnc1)N(C)C (centres unmarked)	5.1%
COCC(C)n1c(COc2ccccc2F)nnc1SCC(=O)c1c(N)n(C)c(=O)n(C)c1=O (centres unmarked)	16.4%
CCOC(=O)Nc1sc(C(=O)N(C)C)c(C)c1C(=O)OCC	5.73%
COC(=O)c1c(C)[nH]c(C(=O)OC(C)C(=O)N(C)C2CCCCC2)c1C (centres unmarked)	-2.13%
CCOC(=O)c1cnn(-c2cc(Oc3ccccc3C)ncn2)c1N	14.4%
O=C(CCc1nnc2ccc(NCc3ccccc3Cl)nn12)NC1CCCCC1	-7.98%
O=C(c1ccco1)N1CCN(C(=O)c2ccc(-c3ccc(Cl)cc3)o2)CC1	-78.8%
C/C=C(/C)C(=O)O[C@@H]1c2c(ccc3ccc(=O)oc23)O[C@@H]1C(C)(C)OC(=O)/C(C)=C\C	-0.936%
Cc1oc(-c2cccc(F)c2)nc1CN1CCCCC1CCn1cccn1 (centres unmarked)	-73.1%
O=C(Nc1ccccc1Cl)c1cc(S(=O)(=O)N2CCOCC2)cs1	-9.07%

SMILES	hERG current change (%, negative = inhibition) at 10uM
O=C(NC1CCCCC1)C1COc2ccccc2O1 (centres unmarked)	-7.19%
COc1ccc(C(=O)Nc2ccnn2C2CCN(Cc3ccccn3)CC2)cc1	5.54%
COc1ccc(NC(=O)CN(C)CC(=O)Nc2ccc(Cl)cc2F)cc1	-10.6%
N#Cc1c(Cl)nsc1NCCN1CCOCC1	15.4%
COc1ccc(Cl)cc1N(CC(=O)NC1CC2CCC1C2)S(=O)(=O)c1ccccc1 (centres unmarked)	-31.5%
Cc1ccc2c(c1)c1c(n2C)C(C(N)=O)CCC1 (centres unmarked)	-19.5%
COc1ccc(C2(CNC(=O)c3cccc([N+](=O)[O-])c3)CCOCC2)cc1	0.0345%
O=C(CCN1C(=O)/C(=C\c2cccc(Br)c2)SC1=S)NCCCN1CCOCC1	-63.4%
Cc1c(C(=O)N(Cc2cccs2)C2CCS(=O)(=O)C2)oc2ccccc12 (centres unmarked)	-50.2%
CCCn1c(NC(=O)c2cccc(C)c2C)nc2ccccc21	-26.7%
CC(C)c1ccc(/C=C/C(=O)N2CCc3ccccc3C2)cc1	3.46%
N#Cc1ccccc1S(=O)(=O)N1CCC(C(=O)NCc2ccccc2CN2CCCC2)CC1	-69.1%
CCc1ccc(NC(=S)NC2CC3CCCC(C2)N3Cc2ccccc2)cc1 (centres unmarked)	-70.9%
CC1(c2nnc(Cc3ccccc3)o2)CC(c2cccc([N+](=O)[O-])c2)=NO1 (centres unmarked)	-7.45%
CC1CC(OCC(O)CN2CCN(Cc3ccccc3)CC2)CC(C)(C)C1.Cl (centres unmarked)	-43.5%
O=c1c2cccc3c2c(nn1CN1CCOCC1)-c1ccccc1-3	-11.5%
Cc1ccc(C(=O)c2nocc2C(=O)c2cccs2)cc1	-19.7%
CCn1ccnc1CN1CCC(n2nccc2NC(=O)c2ccccc2OC)CC1	-69.9%
Cc1oc2c(C)c3oc(=O)c(CCC(=O)NCCCN4CCCC4=O)c(C)c3cc2c1C	-14.8%
CCCC(O)(c1ccc(OC)cc1)C(CN(C)C)c1ccccc1 (centres unmarked)	-4.69%
COCCn1c(-c2ccco2)nc2nc3ccccc3nc21	2.99%
COc1cccc(C(=O)NC2CCCN(C3Cc4ccccc4C3)C2)c1OC (centres unmarked)	-41.7%
Cc1ccc(N2C(=O)C(CN3CCOCC3)C2c2ccccc2)cc1 (centres unmarked)	-26.5%
C(=C\c1ccccc1)/CSc1nnc(-c2ccncc2)n1Cc1ccco1	-63.9%
Cc1cc2nc(-c3ccc(SCC(=O)Nc4ccc(S(=O)(=O)N5CCCC5)cc4)nc3)[nH]c2cc1C	8.52%
Cc1cccc(C(=O)NNC(=O)c2ccc(Br)cc2)c1	4.62%
